Screening results from PubChem.
The list is not random: actives were taken first. Their share in the collection is about 0.51%.
pCIP destab: p/CIP-EGFP fusion destabilizers, primary screen, fluorescence, F442A cells; Q05BA5; 16 h; decrease of EGFP signal, % at 10 µM; 0.01% of 290,000 active; AID 1984, 2009;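 active = EGFP signal decrease of at least 30% at 10 µM or well 3 SD below plate mean, unless failing retest; inactive = the rest, including hits failing retest or dose response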
Tat export inh: E. coli Tat export inhibitors, primary screen, MC4100, TorA-mCherry reporter, fluorescence, single point | inhibition, % at 10 µM | 0.036% of 340,000 active;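 active = mean replicate inhibition at least 50% and at least half of replicates individually reaching 50%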;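 note: exported cargo escapes ClpAP degradation while cytoplasmic cargo is degraded and loses fluorescence; 0% = median of neutral control wells and 100% = median of NaSCN control wells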
phage Ecoli inh: growth loss of phage-infected E. coli, primary screen, RecBCD inhibitor project, absorbance, with phage, HTS; inhibition, % at 11.9 µM; 0.26% of 360,000 active; in the data active = inhibition above about 11%
E coli growth-1: E. coli V3065 growth inhibition, primary screen, counter-screen for AddAB inhibitor project, absorbance, OD600 | 18 h | inhibition, % at 11.9 µM | 0.27% of 330,000 active;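 active = inhibition above the campaign's mean inhibition across all tested compounds plus 3 SD, cut at about 9.9% in these data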;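 note: uninfected addAB+ strain grown without phage in ampicillin broth; 0% = DMSO wells and 100% = ciprofloxacin 0.95 µg/ml wells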
E coli growth-2: E. coli growth inhibition, primary screen, OD600; OD600 absorbance (concentration not given with the values); Escherichia coli growth, 23 h; hits give low values; 0.21% of 330,000 active; AID 1053175, 2014;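 active = OD600 absorbance below the run mean of sample wells minus 3.6 SD, in any replicate, cut at about 0.56 in these data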
AddAB inh: growth inhibition of E. coli expressing H. pylori AddAB, primary screen, AddAB inhibitor project, absorbance; inhibition, % at 11.9 µM; 0.29% of 330,000 active; AID 435030, 2010; in the data active = inhibition above about 12%;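 note: 0% = vehicle wells of infected cells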
AddAB conf: growth loss of phage-infected E. coli expressing H. pylori AddAB, confirmation, AddAB inhibitor project, absorbance, E. coli V3065, T4 phage, triplicate. inhibition, % at 11.9 µM. 64% of 880 active. shares compounds with AddAB inh. OD; T4 phage with gene 2 nonsense mutations;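 active = mean inhibition above a set limit taken from the earlier primary screen, cut at about 13% in these data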;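 note: higher means less bacterial growth since AddAB block lets phage replicate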
RecBCD counter: growth loss of RecBCD+ E. coli with mutant T4 phage, counter-screen for AddAB inhibitor project, absorbance, V66 E. coli. shares compounds with AddAB inh. OD growth. inhibition, % at 11.9 µM. 73% of 880 active;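 active = mean inhibition above the mean of solvent-only control wells plus 3 SD, cut at about 4% in these data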;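 note: optical density read after an 18 h incubation at 37 °C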
Bact viability: bacterial viability inhibition counter-screen, confirmation, counter-screen for AddAB inhibitor project, absorbance; shares compounds with AddAB inh; absorbance (AddAB counterscreen); inhibition, % at 11.9 µM; 35% of 880 active; AID 488956, 2010; in the data active = inhibition above about 25%
RecBCD conf: growth loss of phage-infected RecBCD+ E. coli, confirmation, RecBCD inhibitor project, absorbance, E. coli V66, T4 gene 2 phage. inhibition, % at 11.9 µM. E. coli V66 + T4 2- phage, growth OD. 45% of 890 active. shares compounds with phage Ecoli inh. AID 651982, 2013;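 active = mean inhibition over triplicates exceeding the hit threshold derived in the original primary screen, cut at about 11% in these data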
Ecoli viability: E. coli viability inhibition, counter-screen for RecBCD inhibitor project, absorbance, high throughput; shares compounds with phage Ecoli inh; absorbance (OD) growth; inhibition, % at 11.9 µM; 29% of 890 active; AID 651983, 2013; in the data active = inhibition above about 20%;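 note: E. coli strain V66 grown with compound alone and no phage infection; 0% = bacteria with DMSO vehicle only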
AddAB counter: growth loss of phage-infected AddAB-carrying E. coli, confirmation, counter-screen for RecBCD inhibitor project, absorbance, E. coli V3065, T4 phage | shares compounds with phage Ecoli inh | E. coli expressing H. pylori AddAB + T4 phage, OD growth; gene 2 mutant T4, recBCD-deleted host | inhibition, % at 11.9 µM | 45% of 890 active | AID 651984, 2013;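 active = mean inhibition above the solvent-only control wells' mean plus 3 SD, cut at about 22% in these data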;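 note: higher means less bacterial growth from phage killing when AddAB is blocked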
An asterisk follows results filed as active; . = not tested or not shown.

SMILES	pCIP destab	Tat export inh	phage Ecoli inh	E coli growth-1	E coli growth-2	AddAB inh	AddAB conf	RecBCD counter	Bact viability	RecBCD conf	Ecoli viability	AddAB counter
O=C(Oc1c(Cl)cc(Cl)c2cccnc12)c1cccs1	2	7	42*	43*	0.14*	40*	51*	53*	56*	44*	53*	41*
C[n+]1ccn(CC(=O)c2cccs2)c1	6	-10	2	3	0.63	4	.	.	.	.	.	.
O=C1OC(c2ccc(F)cc2)CC1CN1CCOCC1 (stereo unspecified)	.	.	3	.	.	.	.	.	.	.	.	.
CCCC(=O)NC(c1ccc(Cl)cc1Cl)c1ccc2cccnc2c1O (stereo unspecified)	-12	-1	24*	27*	.	20*	20*	20*	19	16*	19	25*
C[C@H](O)[C@@H]1CN2CCc3c([nH]c4ccccc34)[C@@H]2C[C@@H]1N(C)C(=O)Nc1ccc(Br)cc1	.	.	5	.	.	.	.	.	.	.	.	.
O=C(N[C@H](CO)[C@H](O)c1ccc([N+](=O)[O-])cc1)C(Cl)Cl	.	5	78*	90*	0.045*	89*	87*	86*	85*	86*	88*	81*
CC(C)N(C(=O)COC(=O)CNC(=O)c1ccc(Br)cc1)c1ccccc1	-1	-8	3	-2	0.67	2	.	.	.	.	.	.
CO[C@H]1/C=C/O[C@@]2(C)Oc3c(C)c(O)c4c(O)c(c(C=NN5CCN(C)CC5)c(O)c4c3C2=O)NC(=O)/C(C)=C\C=C\[C@H](C)[C@H](O)[C@@H](C)[C@@H](O)[C@@H](C)[C@H](OC(C)=O)[C@@H]1C	.	78*	78*	48*	.	52*	59*	58*	62*	80*	89*	102*
Cc1ccc(/C=N/NS(=O)(=O)c2ccc([N+](=O)[O-])cc2)o1	-2	3	3	-2	.	3	.	.	.	.	.	.
CN1CCN(C(c2ccc(Br)cc2)c2cc(Cl)c3cccnc3c2O)CC1 (stereo unspecified)	-13	-8	13*	23*	.	22*	11	11*	5	2	4	3
CCOC(=O)C1(C)CCCN(C(=O)c2c(F)ccc(C)c2F)C1 (stereo unspecified)	.	.	0	.	.	.	.	.	.	.	.	.
Oc1c(C(Nc2cccc(C(F)(F)F)c2)c2ccncc2)ccc2cccnc12 (stereo unspecified)	-8	4	1	-9	0.65	-7	.	.	.	.	.	.
O=C(N/N=C/c1ccc(O)cc1O)c1ccc(CN2C(=O)c3cccc4cccc2c34)cc1	1	3	22*	25*	.	14*	16*	20*	10	9	11	16
CC(C)C(=O)NC(c1cccc([N+](=O)[O-])c1)c1ccc2cccnc2c1O (stereo unspecified)	4	-1	23*	23*	0.6	18*	27*	22*	22	16*	21*	28*
O=C(NC(CO)C(O)c1ccc([N+](=O)[O-])cc1)C(Cl)Cl (stereo unspecified)	-4	-3	73*	85*	0.06*	79*	87*	84*	86*	79*	79*	74*
O=C(Nc1ccc(Cl)c(C(F)(F)F)c1)c1ccco1	-10	6	2	-1	0.62	2	.	.	.	.	.	.
O=C(NN=Cc1c(O)ccc2ccccc12)c1ccc2c(c1)OCO2	.	-11	11*	21*	0.59	18*	0	10*	-5	4	8	5
Oc1ccccc1N=Nc1nc(-c2ccccc2)c(-c2ccccc2)[nH]1	-6	-4	20*	22*	.	28*	21*	16*	18	11	15	19
O=C(Nc1ccccc1SC(=O)c1ccccc1)c1ccccc1	.	.	1	.	.	.	.	.	.	.	.	.
COC(=O)CCCC1=CC2=CC(=O)C(C)(OC(=O)c3cccs3)C(=O)C2=CN1Cc1ccco1 (stereo unspecified)	-13	-10	3	-2	0.7	3	.	.	.	.	.	.
CC1(C(=O)NS(=O)(=O)C2CC2)CCCN(C(=O)c2ccccc2C(F)(F)F)C1 (stereo unspecified)	.	.	0	.	.	.	.	.	.	.	.	.
O=C1c2ccccc2NC(c2ccc(-c3cccc([N+](=O)[O-])c3)o2)N1O (stereo unspecified)	-3	-3	22*	25*	0.63	27*	21*	20*	17	9	14	12
CCn1cc(C(=O)O)c(=O)c2cc(F)c(N3CCN(C(=S)NC(=O)c4ccccc4Br)CC3)cc21	-24	11	94*	99*	0.067*	97*	103*	22*	102*	101*	102*	102*
O=C(O)c1cccc(NC(=S)N/N=C/c2ccccn2)c1	0	-3	23*	16*	.	17*	19*	17*	18	11*	15	17
NC(=O)c1ccsc1NC(=O)c1ccc([N+](=O)[O-])o1	.	-10	21*	88*	0.2*	96*	100*	20*	68*	13*	16	101*
COc1ccccc1-n1c(=O)oc2ccc(Cl)cc2c1=O	1	9	12*	6	0.65	12*	3	10*	2	9	12	10
O=C(CSc1ccc(-c2ccccc2)nn1)c1ccccc1	4	6	3	-4	0.65	0	.	.	.	.	.	.
CCn1cc(C(=O)O)c(=O)c2cc(F)c(N3CCN(C(=S)NC(=O)c4ccc(F)cc4)CC3)cc21	-5	13	99*	96*	0.063*	98*	100*	100*	102*	103*	104*	105*
O=[N+]([O-])c1ccc(C(O)C(CO)NC(=S)Nc2ccccc2)cc1 (stereo unspecified)	9	1	2	3	0.69	1	.	.	.	.	.	.
